G9a inh = inhibitors of human histone lysine methyltransferase G9a; Q96KQ7; G9a H3K9 monomethylation, AlphaScreen, 2 h; Potency, µM (highest dose often 102 µM), inactives show at the highest dose activity, negative = inhibition, usual class: inhibitors; actives 8.8% (n = 350,000); AID 504332; further: on the % scale 0 is the no-effect control and ±100 the full control effect; nearly all actives have a fitted effect of over 75% in size
Target sequence (Q96KQ7 913-1193 limits assumed): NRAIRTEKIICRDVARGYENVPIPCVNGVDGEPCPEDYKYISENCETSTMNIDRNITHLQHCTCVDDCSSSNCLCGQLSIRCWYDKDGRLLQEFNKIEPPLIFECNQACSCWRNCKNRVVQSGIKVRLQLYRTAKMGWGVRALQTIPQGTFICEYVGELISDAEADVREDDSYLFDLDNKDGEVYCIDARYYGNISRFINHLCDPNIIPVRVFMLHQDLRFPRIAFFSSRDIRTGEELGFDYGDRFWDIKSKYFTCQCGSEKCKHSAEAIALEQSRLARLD
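Quantitative HTS format: methyltransferase activity on a biotin-tagged H3K9 peptide is measured by AlphaScreen, using a rabbit anti-monomethyl-H3K9 antibody with streptavidin donor and anti-IgG acceptor beads. Final levels are 20 nM enzyme, 500 nM peptide, 20 uM SAM; 2 h RT.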
JMJD2A Tudor = blocks the human JMJD2A Tudor domain. O75164. AlphaScreen JMJD2A-Tudor / H3K4me3 peptide binding. Potency, µM (series often up to 114 µM), inactives show at the highest dose activity change, negative = inhibition, hits mostly inhibitors. actives 4.4% (n = 390,000); further: on the % scale 0 is the no-effect control and ±100 the full control effect; nearly all actives have a fitted effect of over 50% in size
BAZ2B inh = blocks human BAZ2B; Potency, µM (doses to about 114 µM), inactives show at the highest dose activity change, negative = inhibition, hits mostly inhibitors; actives 4.4% (n = 360,000); AlphaScreen BAZ2B-H3K14Ac peptide displacement; AID 504333; further: on the % scale 0 is the no-effect control and ±100 the full control effect; nearly all actives have a fitted effect of over 60% in size
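AlphaScreen displacement: compounds (up to 110uM) incubated 30 min at room temperature with a preformed 50 nM BAZ2B/50 nM biotinylated H3K14Ac peptide complex in PBS pH 7.4 with Tween-20. Donor and acceptor beads at 10 ug/mL final added, 20 min light-protected before reading.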
Sfp PPTase inh = Sfp phosphopantetheinyl transferase inhibition | actives 3.5% (n = 310,000) | Biochemical Sfp PPTase activity, qHTS | Q9F4F7 | Potency, µM, for inactives: largest response in the series, negative = inhibition, most hits filed as inhibitors;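 further: the enzyme is Sfp with the accession as filed and its product quenches rhodamine fluorescence; 0% = enzyme reaction without inhibitor and -100% = no enzyme wells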
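With Hepes-Na pH 7.6 buffer containing 10 mM MgCl2, Sfp (15 nM) modified BHQ-2-YbbR (12.5 uM) using rhodamine-CoA (5 uM). Two reads 30 minutes apart at 525/598 nm yielded each well's rate.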
HP1b chromo inh = inhibitors of HP1-beta chromodomain binding to methylated histone tails; P83916; AlphaScreen HP1-beta / biotin-H3K9me3 peptide binding; Potency, µM (highest dose often 114 µM), for the others: top-dose activity change, negative = inhibition, most hits filed as inhibitors; actives 0.56% (n = 390,000); AID 540317; further: nearly all actives have a fitted effect of over 70% in size
Target sequence (P83916 whole entry, looked up): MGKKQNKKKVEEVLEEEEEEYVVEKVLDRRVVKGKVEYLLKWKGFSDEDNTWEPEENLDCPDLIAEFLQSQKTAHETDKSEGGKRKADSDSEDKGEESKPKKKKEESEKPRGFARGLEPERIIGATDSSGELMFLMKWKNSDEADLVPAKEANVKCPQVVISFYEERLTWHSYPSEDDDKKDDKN
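Compound inhibition of the preformed complex between 50 nM HP1-beta and 50 nM biotinylated H3K9me3 peptide was read by AlphaScreen. Buffer was PBS pH 7.4 with 0.01% Tween-20. Incubations ran 30 min at room temperature, with 10 ug/mL donor/acceptor beads.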
L3MBTL1 inh = blocks human L3MBTL1; AlphaScreen L3MBTL1–H3K9me1 peptide binding; Potency, µM (top dose mostly 57.1 µM), without a hit: at the highest dose activity, negative = inhibition, hits mostly inhibitors; actives 0.66% (n = 230,000); AID 485360; further: on the % scale 0 is the no-effect control and ±100 the full control effect; nearly all actives have a fitted effect of over 60% in size
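Read-out is AlphaScreen signal from streptavidin donor and nickel chelate acceptor beads (10 ug/mL final each) bridging L3MBTL1 (50 nM) and biotinylated K9-monomethylated H3(1-15) peptide (75 nM), after 30 min compound exposure at room temperature.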
Numbers without * were called inactive; ? = inconclusive; . = not tested or not shown; ! = a repeat was not active; [ ] = remark or other dose. Only some compounds are listed: those with a hit (about 12% of all), similar ones and a draw of the others. The call rests on the fitted dose curve; in most records, active means well fitted curve in the direction sought with a large enough effect; inconclusive means small, poorly fitted or top-dose-only effect, or another doubt; inactive means no such curve, though single readings can be large; an effect the other way counts as inactive or inconclusive. Potency means the concentration at half of the fitted maximal effect.

SMILES	G9a inh	JMJD2A Tudor	BAZ2B inh	Sfp PPTase inh	HP1b chromo inh	L3MBTL1 inh
C[n+]1cn(CC(O)COCc2ccccc2)c2ccccc21 (stereo unspecified)	.	-10%	?	-13%	22%	11%
O=C(C1=C(O)C(=O)N(CCN2CCOCC2)C1c1ccc(F)cc1)c1cc2ccccc2o1 (stereo unspecified)	35µM*	-25%	-24%	21%	11%[57 µM]	.
CNC(=O)/C(C#N)=C/c1c(N2CCN(c3ccc(OC)cc3)CC2)nc2c(C)cccn2c1=O	1%[2.33 µM]	50µM*	40µM*	-1%	?	.
CCc1ccc(CNC(=O)c2ccc(Cn3c(=O)c4cccn4c4cccnc43)cc2)cc1	2%[59 µM]	-9%	-13%	.	28%	.
COc1ccc2[nH]c(-c3ccc(F)cc3F)cc(=O)c2c1	2%	.	.	5%	.	.
N#Cc1ccc(OCc2cccc(S(=O)(=O)N3CCOCC3)c2)cc1	1%	-2%	-4%	.	33%	1%
Cc1ccc(NC(=O)CN2C(=O)C(c3ccccc3)=NC23CCCCC3)cc1C	-6%[59 µM]	-16%	-3%	.	30%	.
O=C1N=C2SCCN2C(=O)C1Cc1ccc(Cl)cc1 (stereo unspecified)	-36%[12.7 µM]	.	.	18%	.	.
N#Cc1c(NCCCO)nc(NCc2ccccc2)c2c1CCN(Cc1ccccc1)C2	40µM*	56µM*	32µM*	-26%	?	-18%
COc1ccc(N2CCN(c3cc(C)c4cccc(C)c4n3)CC2)cc1	13µM*	22µM*	?	1%	?	-20%
CCN(C=NC1=NN(c2cccc(C(F)(F)F)c2)CC1)CC	?	50µM*	50µM*	4%	?	-2%
COc1ccc(-n2c(CCc3ccccc3)n[nH]c2=S)cc1	-117%	11µM*	-34%	-10%	9%	-5%[11.4 µM]
Cc1ccc(CNS(=O)(=O)c2cc(F)ccc2CN2C(=O)c3cccnc3C2=O)o1	?	-19%	50µM*	5%	50%	.
COc1ccc(NC(=O)C2CC(c3ccc(OC)c(OC)c3)=NO2)cc1OC (stereo unspecified)	?	-22%	-26%	-15%	11%	-6%
CCCn1c(SCC(=O)Nc2cc(S(=O)(=O)N3CCOCC3)ccc2Cl)n[nH]c1=O	?	-4%	-21%	?	30%	8%
COc1ccc(-n2nc(C(=O)NCC(=O)Nc3ccccn3)c3ccccc3c2=O)cc1Cl	3%[0.0925 µM]	32µM*	?	?	83%	2%
COc1ccc(-c2nnc(SCC(=O)Nc3cc(C)on3)n2N)cc1OC	50µM*	-17%	-5%	7%	37%	-1%
COC(=O)/C(C#N)=C/c1c(N2CCN(c3ccc(OC)cc3)CC2)nc2c(C)cccn2c1=O	?	11µM*	?	-1%	?	.
Cc1cc(C(=O)C(C)OC(=O)C2=NNC(=O)CC2)c(C)n1-c1ccc(OC(F)F)cc1 (stereo unspecified)	-33%[59 µM]	?	?	9%	-25%	.
CC(=O)c1nc2ccccc2n1S(=O)(=O)c1ccc(C)cc1	?	-9%	?	3%	18%	0%
Cc1cccc(NC(=O)c2sc3cccc(Cl)c3c2Cl)c1	55%[59 µM]	38%	21%	.	61%	.
CNCCNC[C@H](Cc1cccc2ccccc12)NCCc1ccccc1	.	?	.	.	-1%	-4%
COc1cc(O)ccc1C1CC(=O)Nc2c1c(=O)nc(SCc1ccccc1C)n2C (stereo unspecified)	2%[59 µM]	-23%	-22%	.	31%	.
Cc1cccc(N=C2NC(=O)/C(=C/C=C/c3ccco3)S2)c1	14µM*	18µM*	35µM*	50µM*	?	?
Cc1cccc(N(Cc2ccccc2)C(=O)c2ccc(F)c(S(=O)(=O)N3CCOCC3)c2)c1	1%	-23%	-10%	.	19%	2%
SMILES	G9a inh	JMJD2A Tudor	BAZ2B inh	Sfp PPTase inh	HP1b chromo inh	L3MBTL1 inh
CC(C)(C)NC(=O)C(c1c[nH]c2ccccc12)N(C(=O)Cn1nnc(-c2ccc(F)cc2)n1)c1cccc(O)c1 (stereo unspecified)	-21%[59 µM]	28µM*	?	15%	?	-15%
COc1cccc(NC(=S)Nc2cccc3ccccc23)c1	?	-33%	?	-28%	-1%	.
Cn1c(=O)c2c(ncn2CC(=O)N/N=C/C=C/c2ccco2)n(C)c1=O	.	-17%	-10%	14µM*	3%	-5%
CC(=NNC(=S)Nc1cccc(Cl)c1)c1ccccn1	.	25µM*	.	.	?	.
CCOc1cc(C(=O)NC(=S)Nn2cnnc2)cc(OCC)c1OCC	25µM*	?	-30%	-60%	-7%	.
COC(=O)c1ccccc1NC(=O)C1CCCN(c2nnc(C)c3c(C)n(-c4ccccc4)nc23)C1 (stereo unspecified)	?	-3%	79µM*	.	41%	.
S=c1nc[nH]c2nc[nH]c12	?	4µM*	35µM*	40µM*!	-7%	9%
CC(NC(=O)Nc1cccc(F)c1)c1ccc2c(c1)OCO2 (stereo unspecified)	.	-7%	3%	4%	44%	.
O=C(N/N=C/c1cccn1-c1ccc([N+](=O)[O-])cc1)C(O)c1ccccc1 (stereo unspecified)	45µM*	?	?	18µM*	-14%	-4%
CCOC(=O)N1CCN(c2cc(=O)n(-c3ccc(Br)cc3)c(=O)[nH]2)CC1	?	-17%	1%	6%	-1%	-5%
Cc1cc(C)c(C)c(S(=O)(=O)N2CCC(C(=O)N3CCN(c4ccc(F)cc4)CC3)CC2)c1C	.	-21%	.	.	6%[57 µM]	.
O=C1c2ccccc2C(=O)N1c1cc(=O)c2ccccc2[nH]1	.	-26%	.	.	.	.
COc1ccccc1N(CC(=O)NC(C)(C)C)S(=O)(=O)c1cccs1	-13%	56µM*	1%	-13%	-4%	7%
O=C(O)c1ccc(NS(=O)(=O)c2cc(Cl)ccc2Cl)cc1	-5%	1%	-20%	10%	47%	6%
O=C(CCSc1nc(-c2ccc3c(c2)OCO3)cc(C(F)(F)F)n1)NCc1ccco1	5%	0%	-3%	40µM*	50%	.
CC(=O)Nc1ccc(-n2nnnc2SCC(=O)NC2CCCC2)cc1	-6%	-9%	-2%	3%	2%	.
CC(C)CCNC(=O)C1CCC(Cn2c(=O)c3sccc3n(CC(=O)NC(C)C)c2=O)CC1 (stereo unspecified)	17%[59 µM]	-8%	1%	.	20%	.
CCOC(=O)c1c(CSc2ccc(C)cc2)n(C)c2cc(Br)c(O)c(CN(C)C)c12	8.9µM*	32µM*	45µM*	56µM*	?	?
CCc1cccc(C)c1NC(=O)CN1CCCN(Cc2ccccc2Cl)S1(=O)=O	-3%[59 µM]	-12%	-14%	.	36%	.
CCN1CCN(c2cc3c(cc2F)c(=O)c(S(=O)(=O)c2cc(C)cc(C)c2)cn3CC)CC1	-7%[59 µM]	-11%	-2%	.	27%	.
Cc1cc(Cl)ccc1NS(=O)(=O)c1cc2[nH]c(=O)c(=O)[nH]c2cc1C	3%[59 µM]	-13%	-13%	.	14%	.

Screening data from PubChem.
